LASV entry inh: inhibitors of Lassa virus binding or cell entry; Potency, µM (highest dose often 37.9 µM), usual class: inhibitors; Lassa virus pseudotype entry inhibition, cell reporter; AID 540256; hit rate 1.2% among 300,000; calls by dose curve; tested in HEK293 cells; further: nearly all actives have a fitted effect of over 50% in size
Marburg entry inh: Marburg virus entry inhibition; Marburg virus pseudotyped entry inhibition, cell reporter; hit rate 1.8% among 300,000; Potency, µM (highest dose often 37.8 µM), usual class: inhibitors; calls by dose curve; tested in HEK293 cells
HCV inhibitor: inhibitors of hepatitis C virus infection | Huh7.5.1 HCVcc-Cre infection, luciferase reporter, 44 h | Potency, µM (doses to about 41.8 µM), hits mostly inhibitors | hit rate 3.4% among 340,000 | AID 651820; active means well fitted inhibition curve with a large enough effect; inconclusive means small, poorly fitted or top-dose-only effect, or another doubt; inactive means no such curve, though single readings can be large or run the other way
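A cell-based infection assay in which seeded cells (1,000 per well) receive test compound after 4 h, are inoculated with HCVcc-Cre at approximately 0.5 moi, and are incubated 44 h before luminescence detection.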
Vaccinia mCherry: inhibitors of vaccinia virus infection (mCherry reporter signal); hit rate 0.63% among 310,000; AID 720579; Potency, µM (highest dose often 36.5 µM), usual class: inhibitors; Vaccinia virus mCherry reporter infection, fluorescence; calls by dose curve; tested in A549 cells; further: nearly all actives have a fitted effect of over 35% in size
VACV Venus inh: vaccinia inhibition (Venus reporter); Potency, µM (doses to about 36.5 µM), most hits filed as inhibitors; hit rate 0.46% among 330,000; Vaccinia virus Venus reporter expression, fluorescence; calls by dose curve; tested in A549 cells; further: nearly all actives have a fitted effect of over 30% in size
HCMV antiviral: blocks human cytomegalovirus replication; HFF cells, HCMV-luciferase reporter, 72 h; hits give low values; AID 1259415; activity change, negative = inhibition, % at 57.5 µM; hit rate 4.5% among 410,000; in the data active means activity change below about -60%; inconclusive means no clear call, values can overlap the other calls; inactive means above about -39%
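After 16 h attachment at 37C, HFF cells received test compound and HCMV-luciferase (1 PFU/cell); reporter luminescence read 72 h later, data normalized against buffer-only and known inhibitor Salinomycin.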
Numbers stand for hits; – = inactive; ? = inconclusive; · = no result shown; [ ] = dose if it differs, or a comment. The list is not random: actives were taken first. Their share in the collection is about 7.8%.

SMILES | LASV entry inh | Marburg entry inh | HCV inhibitor | Vaccinia mCherry | VACV Venus inh | HCMV antiviral
O=C(NCc1nc2ccccc2[nH]1)C1=C[C@@H](c2csc3ccccc23)C[C@@H](OCc2ccc(CO)cc2)O1 | · | · | –[8.37 µM] | – | ? | –
O=C(Nc1ccc(-c2nc3ccccc3o2)cc1)c1ccc(N2C(=O)C3C4C=CC(C4)C3C2=O)cc1 (stereo not drawn) | 15µM | – | 4µM | – | – | –
O=C(CCNS(=O)(=O)c1ccccc1C(F)(F)F)N1CCN(C(c2ccccc2)c2ccccc2)CC1 | ? | 7.1µM | ? | ? | – | –
O=C(NNC(=O)c1ccccc1O)c1ccc(-c2ccc([N+](=O)[O-])cc2)o1 | ? | – | ? | 10µM | ? | ?
CC1CCN(S(=O)(=O)c2cn(CC(=O)Nc3cccc(C(F)(F)F)c3)c(=O)c3ccccc23)CC1 | ? | ? | · | – | – | ?
COc1ccc(/C=N/NC(=O)c2sccc2C)c2ccccc12 | · | · | – | · | · | -62
CCOC(=O)N1CCN(Cc2ccc3c(c2)CN(C(=O)c2cc(-c4ccccc4)on2)CCO3)CC1 | · | · | · | – | – | ·
O=C(NCc1cccc(Cl)c1)c1ccc2c(Cl)c3c(nc2c1)CCCC3 | – | – | · | – | – | -78
Cc1cccc(OCC(=O)Nc2cc(S(=O)(=O)N3CCOCC3)ccc2N2CCCC2)c1C | – | – | ? | – | – | –
O=c1n(Cc2ccccc2Cl)c2ccccc2c2nc(-c3ccccc3)nn12 | – | – | · | – | – | –
Cn1cc(CCCBr)c2ccccc21 | · | · | · | · | · | –
Cn1c(-c2ccncc2)nc2cc(C(=O)N[C@H]3CCCCNC3=O)cc(NC(=O)C3CCC3)c21 | · | · | · | – | – | ·
C[C@@]12C(=O)OC(=O)[C@@]1(C)[C@H]1CC[C@@H]2O1 | · | 3.3µM | · | · | · | ·
COc1cc(C(=O)Oc2ccccc2/C=N/NC(=O)c2ccc(C)c(Cl)c2)cc(OC)c1OC | ? | ? | ? | 5µM | ? | -104
COc1ccc(-c2cnnc(N/N=C/c3ccc(O)cc3)n2)cc1 | 2µM | ? | – | – | – | -71
O=C(Nc1ccc(F)c(Cl)c1)c1cc(C2CCCN(S(=O)(=O)c3ccccc3)C2)on1 (stereo not drawn) | · | · | · | – | – | -69
COc1c(C)cc(Br)cc1C(=O)Nc1cccc(NC(=O)c2ccco2)c1 | ? | ? | 6.3µM | – | – | –
Cc1ccc(C)c(S(=O)(=O)Nc2cc(SCC(=O)O)c(O)c3ccccc23)c1 | ? | ? | ? | – | – | ·
Cc1ccc(Nc2ncnc3c2nc2n3CCCC2)c(Br)c1 | – | · | · | – | – | –
COc1ccc(Cn2nnc3c(=O)[nH]c(C4CCN(C(=O)c5ccc(C)cc5)CC4)nc32)cc1OC | – | – | · | – | – | –
CC1Cc2ccccc2N1S(=O)(=O)c1cccc(C(=O)NCCCO)c1 (stereo not drawn) | – | – | – | – | – | –
CCOC(=O)c1cnc2c(ccc3ccccc32)c1Nc1ccc(N(C)C)cc1 | – | – | · | – | – | –
O=C(NCc1nnc2n1CCN(Cc1ccc(C(F)(F)F)cc1)CC2)c1cccc(F)c1 | · | · | · | – | – | ·
O=C(Nc1ccc(F)cc1)c1oc2ccccc2c1NC(=O)C1CCCCC1 | – | ? | · | – | – | –
Cc1ccc2c(c1)C(=O)C1(O)CCN(c3ccccc3)C1=N2 (stereo not drawn) | · | · | · | – | – | ·
SMILES | LASV entry inh | Marburg entry inh | HCV inhibitor | Vaccinia mCherry | VACV Venus inh | HCMV antiviral
O=C1C(=O)c2cccnc2-c2ncccc21 | · | · | · | 6.31µM | 14.1µM | -99.1
O=C(CCCl)N1CCN(c2nc(-c3ccccc3)cs2)CC1 | · | · | – | · | · | ?
CCc1nccc2c1[nH]c1ccccc12 | · | · | 11µM | – | – | ·
CC1(C)CCC(=NNC(N)=S)CC1 | – | ? | – | 11µM | ? | –
CCN(CC)CCSc1nnc2c3cc(C)ccc3n(Cc3ccccc3)c2n1 | ? | ? | 13µM | –[7.34 µM] | –[7.34 µM] | -85
C#Cc1cccc(Nc2nc(NCCOC)nc3ccsc23)c1 | · | · | · | – | – | –
CS(=O)(=O)N1CCc2cc(-c3csc(NC(=O)Cc4ccccc4)n3)ccc21 | ? | 7.3µM | ? | ? | ? | -98
O=C(N[C@@H](Cc1ccccc1)C(O)c1nc2ccccc2[nH]1)c1ccccn1 (stereo partly drawn) | · | · | · | · | · | –
Cc1nn(C)c(C)c1CNC(=O)c1nn2c(c1Cl)NC(c1cccs1)CC2C(F)(F)F (stereo not drawn) | – | ? | ? | ? | ? | -85.6
O=C(/C=C/c1ccco1)N(Cc1ccc(Cl)cc1)C1CCS(=O)(=O)C1 (stereo not drawn) | – | – | 1.1µM | – | – | –
COc1ccc2c(c1)-c1c(ssc1=S)C(C)(C)N2 | – | – | ? | – | – | -89
CCOC(=O)N1CCN(c2ccc(S(=O)(=O)N(Cc3ccccc3)Cc3ccccc3)cn2)CC1 | – | ? | ? | · | – | -90
O=[N+]([O-])c1cccc(CN(CCO)Cc2ccccc2)c1 | – | – | – | · | · | –
CCOC(=O)CSc1nc2sc3c(c2c(=O)n1-c1ccc(OC)cc1)CC(C(C)C)OC3 (stereo not drawn) | – | – | · | – | – | –
CCOc1ccccc1-c1ccc(C(=O)NCc2ccccc2)o1 | 7.3µM | – | 14µM | – | ? | –
COC1=C(Nc2ccccc2OC)C(=O)c2ccccc2C1=O | – | – | – | – | – | –
COC(=O)COc1cc(OCC(=O)OC)c2c(-c3ccccc3)cc(=O)oc2c1 | · | · | – | · | · | –
O=C1CCCC/C1=C/Nc1cccc(C(F)(F)F)c1 | – | – | – | · | · | –
CC(NC(=O)c1ccc([N+](=O)[O-])o1)C1CC2CCC1C2 (stereo not drawn) | ? | – | 11.2µM | ? | – | ·
CCOC(=O)C1CCCN(S(=O)(=O)c2ccc3c(c2)oc(=O)n3C)C1 (stereo not drawn) | – | – | · | – | – | –
CS(=O)(=O)Nc1ccc(C2=NN(C(=O)CCCC(=O)O)C(c3cccs3)C2)cc1 (stereo not drawn) | – | – | – | – | – | -84
Cc1oc2c(O)c(O)ccc2c(=O)c1-c1cnn(-c2ccccc2)c1 | – | – | – | · | · | –
Cc1cc(C)c(C)c(S(=O)(=O)ON2C(=O)c3ccccc3C2=O)c1C | ? | ? | ? | – | – | -76
CC1CC(C)C(=NNC(N)=O)C(C(O)CC2CCC(=O)NC2=O)C1 (stereo not drawn) | ? | ? | 10µM | ? | 7.9µM | ?
